According to PubChem BioAssay (NCI):
This is part of a sample that, as a whole, favours compounds with a hit. Of some 83,000 tested, about 20% had one in any assay.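 Testing used 96-well plates and a 48-hour single-concentration exposure. Example: -40 means 40% of the starting cells died.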 Active and inactive are the calls of the source.

tested on: HT29 colon; experiment: NCI-60 one-dose screen, 48 h (100 = growth as untreated, 0 = no growth, -100 = all killed); conditions: 10 µM unless noted
Experimental: Growth inhibition of the HT29 human tumor cell line is measured as a screen for anti-cancer activity. Cells are grown in 96 well plates and exposed to the test compound for 48 hours. Compounds are tested at a single concentration, which is 10^-5 M for most compounds. The reported endpoint is percent growth (GI% or GIPRCNT), where numbers from 0 - 100% represent growth inhibition, and numbers from -100% - 0 represent cell death. For example, a value of 40 represents 60% growth inhibition. A value of 0 means no net growth occurred over the course of the experiment. A value of -40 indicates 40% of cells at the beginning of the experiment died by the end of the experiment. A value of -100 means all cells are dead at the end of the experiment.
NCI-60 Human Tumor Cell Lines Screen was performed using the standard one-dose NCI protocol, which is described in more detail at https://dtp.cancer.gov/discovery_development/nci-60/default.htm.
Compounds with GIPRCNT values below 10 were considered active. Activity score was based on GIPRCNT using the following formula: […]
Score is 0 for GIPRCNT values of 100 or above, 50 for GIPRCNT values of 0, and 100 for GIPRCNT values of -100.

Structure (SMILES) | growth
CCc1c(C(=O)N[C@@H](C(=O)OCc2ccccc2)C(C)O)[nH]c2ccc(Cl)cc12 (stereo not given in full) | 72.8% (inactive)
COc1ccc2nc(-c3ccc(OC)c(OC)c3)cc(-c3nnc(SCC(=O)Nc4ccc(/C(C)=N\O)cc4)n3-c3ccccc3)c2c1 | 89.2% (inactive)
COc1ccc(-c2nnc(N3CCN(C(=O)CN4CCN(c5ccccc5)CC4)CC3)nc2-c2ccc(OC)cc2)cc1 | 3.46% (active)
Cc1ccc2nc3nc4ccc[nH]c4cc3c2c1 | 76.8% (inactive)
CCN1CCN(c2ccc(NC(=O)Nc3nc4ccc(-c5ccccc5OC)cc4s3)cc2)CC1 | -92% (active)
O=C1C(=O)c2c(nc3ccc(C(F)(F)F)cn23)-c2ccccc21 | -9.93% (active)
CC1=C(CCCOC(=O)NCCCl)C2=C(C)C3(CC3)[C@@](C)(O)C(=O)C2=C1 | 31.1% (inactive)
Cc1cc2ccccc2c[n+]1CC(=O)c1ccc(-c2ccccc2)cc1 | 24.8% (inactive)
N#Cc1ccc(N2Cc3cc(Cl)ccc3OC3=C2C(=O)N(Cc2ccc(F)cc2)C3=O)cc1 | -59.1% (active)
Cc1nc(C)c(C)nc1C | 97% (inactive)
COc1ccc2cc(/C=C3\N=C(c4cc(OC)c(OC)c(OC)c4)OC3=O)c(OC)nc2c1 | 98.8% (inactive)
COC1=CC2C=C(C3N(c4ccccc4)NC(=O)[C@@H]4CCCN34)C(=O)NC2C=C1 (stereo not given in full) | 102% (inactive)
Nc1ccccc1NS(=O)(=O)c1ccc(Cl)cc1 | 91.7% (inactive)
C[C@@H]1C(=O)[C@@H]2C[C@@H](O)[C@@H](O)C[C@]2(C)[C@H]2CC[C@@]3(C)C(=C12)CC[C@@H]3[C@@](C)(O)[C@H](O)CCC(C)(C)O | 97.6% (inactive)
C=C(C)[C@@H]1CC[C@]2(C(=O)N=C=S)CC[C@]3(C)[C@H](CC[C@@H]4[C@@]5(C)CCC(=O)C(C)(C)[C@@H]5CC[C@]43C)[C@@H]12 | 15.5% (inactive)
CCN(CC)c1ccc2c(c1)Oc1nc(N)c(C#N)c(N)c1C2Sc1ccc(OC)cc1 (stereo not given) | -61.6% (active)
CC1(C)[C@@H](O)CC[C@]2(C)[C@H]3CC[C@@H]4[C@H]5[C@H](c6cn(-c7ccccc7)nn6)CC[C@]5(CO)CC[C@@]4(C)[C@]3(C)CC[C@@H]12 | 84.7% (inactive)
O=C1NC(SCc2ccc(F)cc2)=N/C1=C/c1cccc(OCc2ccc(Cl)cc2)c1 | 68.1% (inactive)
Cn1c2ccccc2c2c(OC(=O)c3ccccc3)c3c(nc21)-c1ccccc1C3 | 92.1% (inactive)
Cn1nc(C(F)(F)F)c(-c2cc(C(F)(F)F)cc(C(F)(F)F)c2)c1-c1ccc(OCc2ccc(Cl)cc2)cc1O | 3.77% (active)

Structure (SMILES) | growth
N#C/C(=C/c1ccc(O)c([N+](=O)[O-])c1)c1nc(-c2ccc([N+](=O)[O-])cc2)cs1 | 52.7% (inactive)
C=C1C(=O)O[C@H]2[C@H]1CC/C(COC(=O)c1c[nH]c3ccccc13)=C\CC[C@@]1(C)O[C@@H]21 | -59.8% (active)
N#Cc1ccc(N2Cc3cc(Cl)ccc3OC3=C2C(=O)N(Cc2ccccc2)C3=O)cc1 | -47.3% (active)
O=C(Nc1cc(Nc2ncccc2-c2ncnc3nc[nH]c23)ccc1F)c1cc(C(F)(F)F)cc(C(F)(F)F)c1 | -23.8% (active)
CC(C)CSc1nc(Nc2ccccc2)c(C#N)c(-c2ccc(F)cc2)n1 | 50.7% (inactive)
CCC[S@@](=O)c1ccc2nc(NC(=O)OC)[nH]c2c1 | 62.5% (inactive)
CCCCC1=c2c([nH]c3ccc(OC)cc23)=NC2C=CC=NC12 (stereo not given) | 77.8% (inactive)
CCOc1ccc(C2N(c3cc(OC)c(OC)c(OC)c3)C(=O)C2(F)F)cc1 (stereo not given) | 12.3% (inactive)
Cc1nc2sc(C(=O)Nc3cccc(Cl)c3C)c(N)c2cc1C(C)O (stereo not given) | 1.68% (active)
CCOCCc1c(O)nc(SC)[nH]c1=O | 101% (inactive)
COC(=O)/C=C/c1cc(OC(C)=O)c2c(c1)C(C(=O)OC)C(c1ccc(OC(C)=O)c(OC(C)=O)c1)O2 (stereo not given) | 11% (inactive)
CCOC(=O)c1cnn(-c2nc(-c3ccc(F)cc3)c(C#N)c(N3CCOCC3)n2)c1N | 92% (inactive)
O=C(O)COc1ccc2c(=O)c3sc4c(=O)c5ccccc5c(=O)c4c3c(=O)c2c1 | -37.4% (active)
COc1cc(C2CC(c3ccc(Nc4nc(NCCO)nc(NCCO)n4)cc3)=NN2c2cc(Cl)cc(Cl)c2)cc(OC)c1OC (stereo not given) | -47% (active)
COc1ccc(NC(=O)c2ccc(Nc3ncnc4[nH]c(C)c(C)c34)cc2)cc1 | 103% (inactive)
O=C(CCc1nnc2sc(OCc3ccccc3)nn12)c1nc2ccc([N+](=O)[O-])cc2[nH]1 | 107% (inactive)
CN(C)[C@@H]1C(=O)C(C(N)=O)=C(O)[C@@]2(O)C(=O)C3=C(O)c4c(O)cc(CN5CCc6ccccc6C5)c(Cl)c4C[C@H]3C[C@@H]12 | -84.6% (active)
COc1ccc2[nH]c(=O)c(/C=C/C(=O)/C=C/c3ccc(O)c(OC)c3)cc2c1 | -38.7% (active)
OCCNc1nc(NCCO)nc(Nc2ccc(C3=NN(c4cc(Cl)cc(Cl)c4)C(c4ccccc4)C3)cc2)n1 (stereo not given) | 9.1% (active)
C=C1C(=O)O[C@H]2[C@H]1CC/C(COC(=O)CCCCCCC(=O)OC/C1=C/CC[C@@]3(C)O[C@H]3[C@H]3OC(=O)C(=C)[C@@H]3CC1)=C\CC[C@@]1(C)O[C@@H]21 | 3.75% (active)
